Measurements as given in article PMC7862700, “An all-to-all approach to the identification of sequence-specific readers for epigenetic DNA modifications on cytosine”.

How the values were obtained:
Assay in all cases: DAPPL (digital affinity profiling via proximity ligation, sequencing); 10 mM Tris-HCl pH 7.5, 50 mM NaCl, 1 mM DTT, 4% glycerol, room temperature, 30 min; GST-TFs on glutathione beads, 16-mer random dsDNA library, 0.1% formaldehyde crosslink after washing; high values mean tight binding
FLI1 = target: T1, FLI1 (Homo sapiens, UniProt Q01543 1-452); details: protein: recombinant; tags: N-terminal GST; dsDNA, one strand shown
T1 sequence: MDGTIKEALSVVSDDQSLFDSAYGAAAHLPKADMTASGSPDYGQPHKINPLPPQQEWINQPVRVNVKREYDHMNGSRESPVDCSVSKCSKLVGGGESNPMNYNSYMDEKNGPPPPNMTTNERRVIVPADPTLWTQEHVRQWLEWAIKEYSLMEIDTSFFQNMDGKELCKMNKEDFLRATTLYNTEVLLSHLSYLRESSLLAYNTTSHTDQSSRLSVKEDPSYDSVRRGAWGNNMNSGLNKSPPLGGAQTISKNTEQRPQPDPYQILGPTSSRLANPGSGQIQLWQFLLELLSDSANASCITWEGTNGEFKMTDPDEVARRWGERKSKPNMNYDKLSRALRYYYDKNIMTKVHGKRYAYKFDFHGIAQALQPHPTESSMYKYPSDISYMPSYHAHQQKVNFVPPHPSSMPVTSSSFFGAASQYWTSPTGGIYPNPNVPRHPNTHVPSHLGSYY
Outline: (§1)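 The binding signal reported is, for every hexamer, its read frequency for a factor over its read frequency for the tag-only sample. Reads came from pools of yeast-expressed, GST-fused human transcription factors on glutathione beads, barcoded with DNA and mixed with that sample, which were incubated with 200 nmole of a random double-stranded 16-mer DNA library in Tris/NaCl/DTT/glycerol buffer at room temperature for 30 min. After washing, the pools were crosslinked with 0.1% formaldehyde, proximity-ligated with BsaI/T4 ligase for 1 h at 37 °C, PCR-amplified and sequenced on an Illumina NextSeq500.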

ELK1 = target: T2, ELK1 (Homo sapiens, UniProt P19419 1-428); details: protein: recombinant; tags: N-terminal GST; dsDNA, one strand shown
T2 sequence: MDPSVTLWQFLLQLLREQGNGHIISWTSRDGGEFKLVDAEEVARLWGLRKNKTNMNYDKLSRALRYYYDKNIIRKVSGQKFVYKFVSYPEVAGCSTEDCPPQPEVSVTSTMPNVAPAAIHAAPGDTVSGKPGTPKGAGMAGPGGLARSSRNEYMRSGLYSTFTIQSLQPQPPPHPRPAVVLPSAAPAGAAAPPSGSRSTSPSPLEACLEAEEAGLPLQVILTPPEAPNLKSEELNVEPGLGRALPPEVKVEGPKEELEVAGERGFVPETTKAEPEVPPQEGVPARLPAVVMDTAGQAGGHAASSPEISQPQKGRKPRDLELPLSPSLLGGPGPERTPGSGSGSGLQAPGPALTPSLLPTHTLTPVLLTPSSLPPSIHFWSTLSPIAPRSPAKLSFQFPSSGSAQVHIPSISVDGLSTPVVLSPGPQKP
Outline: as §1

GABPA = target: T3, GABPA (Homo sapiens, UniProt Q06546 1-454); details: protein: recombinant; tags: N-terminal GST; dsDNA, one strand shown
T3 sequence: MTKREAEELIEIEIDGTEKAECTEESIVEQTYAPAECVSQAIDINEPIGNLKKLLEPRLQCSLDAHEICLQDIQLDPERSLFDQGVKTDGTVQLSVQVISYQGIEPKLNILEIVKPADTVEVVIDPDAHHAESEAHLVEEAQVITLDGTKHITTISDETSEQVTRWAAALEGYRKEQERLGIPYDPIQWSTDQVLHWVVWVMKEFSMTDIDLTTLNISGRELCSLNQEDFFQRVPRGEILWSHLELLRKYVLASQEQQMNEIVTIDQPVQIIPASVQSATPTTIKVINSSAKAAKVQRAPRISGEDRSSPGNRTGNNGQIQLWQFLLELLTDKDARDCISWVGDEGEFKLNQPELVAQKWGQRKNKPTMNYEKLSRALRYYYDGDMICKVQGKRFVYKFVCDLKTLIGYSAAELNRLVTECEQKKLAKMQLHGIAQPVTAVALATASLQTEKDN
Outline: as §1

ERG = target: T4, ERG (Homo sapiens, UniProt P11308 1-479); details: protein: recombinant; tags: N-terminal GST; dsDNA, one strand shown
T4 sequence: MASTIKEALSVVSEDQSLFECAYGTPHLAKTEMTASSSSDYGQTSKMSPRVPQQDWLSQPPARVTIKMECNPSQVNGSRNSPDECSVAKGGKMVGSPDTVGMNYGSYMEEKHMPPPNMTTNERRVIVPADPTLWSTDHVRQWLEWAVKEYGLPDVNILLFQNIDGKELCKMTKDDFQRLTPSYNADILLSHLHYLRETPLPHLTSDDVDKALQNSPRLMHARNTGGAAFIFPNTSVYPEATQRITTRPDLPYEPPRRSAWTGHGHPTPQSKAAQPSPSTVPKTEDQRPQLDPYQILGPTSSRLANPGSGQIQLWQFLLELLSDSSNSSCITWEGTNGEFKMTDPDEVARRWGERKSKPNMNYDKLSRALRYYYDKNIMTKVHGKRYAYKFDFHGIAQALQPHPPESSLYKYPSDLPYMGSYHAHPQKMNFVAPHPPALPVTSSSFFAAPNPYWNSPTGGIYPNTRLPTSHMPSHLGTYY
Outline: as §1

ELF1 = ELF1 (Homo sapiens, UniProt P32519 1-619); details: protein: recombinant; tags: N-terminal GST; dsDNA, one strand shown
Sequence of ELF1 (P32519 whole entry): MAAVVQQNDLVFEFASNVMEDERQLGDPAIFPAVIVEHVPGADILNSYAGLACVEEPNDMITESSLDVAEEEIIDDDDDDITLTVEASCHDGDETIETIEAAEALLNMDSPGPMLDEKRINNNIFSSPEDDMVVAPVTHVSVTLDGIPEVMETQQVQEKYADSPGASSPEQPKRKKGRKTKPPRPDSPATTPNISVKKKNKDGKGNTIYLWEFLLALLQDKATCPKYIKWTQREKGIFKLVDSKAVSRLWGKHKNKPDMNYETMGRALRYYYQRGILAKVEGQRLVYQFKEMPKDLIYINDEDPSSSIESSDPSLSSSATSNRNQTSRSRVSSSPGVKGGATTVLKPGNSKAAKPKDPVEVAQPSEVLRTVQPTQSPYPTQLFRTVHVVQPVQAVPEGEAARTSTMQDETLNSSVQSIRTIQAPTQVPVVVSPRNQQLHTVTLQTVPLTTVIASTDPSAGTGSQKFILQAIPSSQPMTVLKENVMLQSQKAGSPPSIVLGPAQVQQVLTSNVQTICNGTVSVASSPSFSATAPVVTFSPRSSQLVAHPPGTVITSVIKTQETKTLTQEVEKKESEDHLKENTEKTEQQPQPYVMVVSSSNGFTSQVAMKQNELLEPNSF
Outline: as §1

EHF = target: T5, EHF (Homo sapiens, UniProt Q9NZC4 1-300); details: protein: recombinant; tags: N-terminal GST; dsDNA, one strand shown
T5 sequence: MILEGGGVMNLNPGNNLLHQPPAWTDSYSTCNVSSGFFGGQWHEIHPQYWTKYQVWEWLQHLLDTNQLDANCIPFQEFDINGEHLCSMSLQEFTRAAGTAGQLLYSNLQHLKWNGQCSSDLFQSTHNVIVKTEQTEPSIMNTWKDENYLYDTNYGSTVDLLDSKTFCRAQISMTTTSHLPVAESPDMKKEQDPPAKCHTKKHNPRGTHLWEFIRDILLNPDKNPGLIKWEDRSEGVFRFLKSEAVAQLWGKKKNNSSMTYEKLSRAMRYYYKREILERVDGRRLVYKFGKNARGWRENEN
Outline: as §1

SPI1 = SPI1 (Homo sapiens, UniProt P17947 1-270); details: protein: recombinant; tags: N-terminal GST; dsDNA, one strand shown
Outline: as §1

SPIB = SPIB (Homo sapiens, UniProt Q01892 1-262); details: protein: recombinant; tags: N-terminal GST; dsDNA, one strand shown
Sequence of SPIB (Q01892 whole entry): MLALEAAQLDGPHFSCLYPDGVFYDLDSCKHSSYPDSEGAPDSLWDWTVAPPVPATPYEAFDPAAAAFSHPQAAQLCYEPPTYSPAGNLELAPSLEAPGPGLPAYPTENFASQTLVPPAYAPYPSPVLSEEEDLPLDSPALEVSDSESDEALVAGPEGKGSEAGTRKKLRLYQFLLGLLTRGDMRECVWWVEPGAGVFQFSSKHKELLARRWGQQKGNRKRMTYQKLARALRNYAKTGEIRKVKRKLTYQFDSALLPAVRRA
Outline: as §1

FEV = target: T6, FEV (Homo sapiens, UniProt Q99581 1-238); details: protein: recombinant; tags: N-terminal GST; dsDNA, one strand shown
T6 sequence: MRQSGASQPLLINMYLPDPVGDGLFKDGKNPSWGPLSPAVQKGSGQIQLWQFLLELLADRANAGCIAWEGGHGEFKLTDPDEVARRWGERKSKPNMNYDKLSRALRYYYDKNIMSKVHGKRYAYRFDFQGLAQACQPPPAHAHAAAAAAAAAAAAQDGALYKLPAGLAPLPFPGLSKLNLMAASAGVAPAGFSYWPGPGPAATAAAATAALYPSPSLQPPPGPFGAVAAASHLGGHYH
Outline: as §1

ETV5 = ETV5 (Homo sapiens, UniProt P41161 1-510); details: protein: recombinant; tags: N-terminal GST; dsDNA, one strand shown
Sequence of ETV5 (P41161 whole entry): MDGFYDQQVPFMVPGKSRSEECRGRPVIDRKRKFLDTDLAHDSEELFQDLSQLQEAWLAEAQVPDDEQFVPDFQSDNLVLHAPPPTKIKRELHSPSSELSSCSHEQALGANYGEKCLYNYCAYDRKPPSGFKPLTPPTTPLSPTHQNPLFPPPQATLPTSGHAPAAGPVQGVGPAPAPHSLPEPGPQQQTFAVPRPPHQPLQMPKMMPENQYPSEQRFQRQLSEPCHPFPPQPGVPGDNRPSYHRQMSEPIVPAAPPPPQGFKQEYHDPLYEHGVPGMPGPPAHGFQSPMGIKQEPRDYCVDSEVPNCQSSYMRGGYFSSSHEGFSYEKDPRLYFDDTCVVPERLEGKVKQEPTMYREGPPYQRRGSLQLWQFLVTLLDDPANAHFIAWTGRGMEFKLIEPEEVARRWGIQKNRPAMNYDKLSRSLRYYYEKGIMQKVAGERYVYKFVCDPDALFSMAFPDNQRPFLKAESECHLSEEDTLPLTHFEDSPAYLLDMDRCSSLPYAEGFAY
Outline: as §1

HSF1 = HSF1 (Homo sapiens, UniProt Q00613 1-529); details: protein: recombinant; tags: N-terminal GST; chain copies: 3; dsDNA, one strand shown
Sequence of HSF1 (Q00613 whole entry): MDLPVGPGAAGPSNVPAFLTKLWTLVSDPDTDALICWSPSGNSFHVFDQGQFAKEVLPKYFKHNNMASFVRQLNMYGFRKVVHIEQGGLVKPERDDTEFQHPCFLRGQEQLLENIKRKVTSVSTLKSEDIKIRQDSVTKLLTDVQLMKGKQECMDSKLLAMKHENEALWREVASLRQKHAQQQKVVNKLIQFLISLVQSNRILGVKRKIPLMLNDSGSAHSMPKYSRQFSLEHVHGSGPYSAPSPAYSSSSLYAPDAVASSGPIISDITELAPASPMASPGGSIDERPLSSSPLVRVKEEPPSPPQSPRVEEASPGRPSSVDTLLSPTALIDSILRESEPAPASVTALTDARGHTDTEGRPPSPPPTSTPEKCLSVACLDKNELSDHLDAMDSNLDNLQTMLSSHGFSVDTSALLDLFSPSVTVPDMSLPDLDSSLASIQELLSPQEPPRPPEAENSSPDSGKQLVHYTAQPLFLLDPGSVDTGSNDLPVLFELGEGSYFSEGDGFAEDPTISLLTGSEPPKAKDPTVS
Outline: as §1

SPIC = target: T7, SPIC (Homo sapiens, UniProt Q8N5J4 1-248); details: protein: recombinant; tags: N-terminal GST; dsDNA, one strand shown
T7 sequence: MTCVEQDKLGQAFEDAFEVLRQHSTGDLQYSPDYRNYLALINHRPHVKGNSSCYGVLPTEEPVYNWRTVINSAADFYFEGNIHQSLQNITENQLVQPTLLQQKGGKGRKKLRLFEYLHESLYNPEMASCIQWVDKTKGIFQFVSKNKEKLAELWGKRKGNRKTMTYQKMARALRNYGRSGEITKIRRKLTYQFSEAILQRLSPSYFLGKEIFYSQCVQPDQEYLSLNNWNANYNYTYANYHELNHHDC
Outline: as §1

ELF4 = ELF4 (Homo sapiens, UniProt Q99607 1-663); details: protein: recombinant; tags: N-terminal GST; dsDNA, one strand shown
Sequence of ELF4 (Q99607 whole entry): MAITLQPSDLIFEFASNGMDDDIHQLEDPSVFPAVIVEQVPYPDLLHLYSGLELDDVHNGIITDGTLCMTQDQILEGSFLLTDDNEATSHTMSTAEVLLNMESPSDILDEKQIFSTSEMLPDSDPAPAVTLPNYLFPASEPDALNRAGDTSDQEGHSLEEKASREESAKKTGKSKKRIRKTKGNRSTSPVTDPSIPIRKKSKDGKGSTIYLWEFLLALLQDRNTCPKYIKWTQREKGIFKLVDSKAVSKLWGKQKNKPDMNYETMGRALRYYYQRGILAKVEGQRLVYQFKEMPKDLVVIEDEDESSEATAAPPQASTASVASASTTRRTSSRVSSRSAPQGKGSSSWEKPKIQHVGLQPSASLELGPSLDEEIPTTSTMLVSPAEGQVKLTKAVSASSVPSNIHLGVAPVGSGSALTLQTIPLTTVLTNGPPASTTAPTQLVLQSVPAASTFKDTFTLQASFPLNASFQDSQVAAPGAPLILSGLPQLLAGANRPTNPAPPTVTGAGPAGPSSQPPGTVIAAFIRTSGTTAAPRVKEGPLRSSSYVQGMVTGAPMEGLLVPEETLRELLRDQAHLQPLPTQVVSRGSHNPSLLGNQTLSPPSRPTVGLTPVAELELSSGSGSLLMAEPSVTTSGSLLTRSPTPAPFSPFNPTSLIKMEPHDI
Outline: as §1

ELK4 = target: T8, ELK4 (Homo sapiens, UniProt P28324-2 1-405); details: protein: recombinant; tags: N-terminal GST; dsDNA, one strand shown
T8 sequence: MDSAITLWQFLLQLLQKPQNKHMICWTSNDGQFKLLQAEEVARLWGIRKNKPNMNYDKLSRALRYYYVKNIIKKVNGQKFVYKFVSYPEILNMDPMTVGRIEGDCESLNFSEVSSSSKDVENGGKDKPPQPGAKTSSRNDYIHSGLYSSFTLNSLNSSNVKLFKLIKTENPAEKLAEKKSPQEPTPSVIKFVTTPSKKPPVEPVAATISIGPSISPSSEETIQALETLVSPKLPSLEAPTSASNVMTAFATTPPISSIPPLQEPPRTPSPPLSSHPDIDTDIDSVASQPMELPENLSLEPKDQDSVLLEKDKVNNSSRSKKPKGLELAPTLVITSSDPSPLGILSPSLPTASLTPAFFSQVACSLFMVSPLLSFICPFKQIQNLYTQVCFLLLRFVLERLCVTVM
Outline: as §1

ETV2 = target: T9, ETV2 (Homo sapiens, UniProt O00321 1-342); details: protein: recombinant; tags: N-terminal GST; dsDNA, one strand shown
T9 sequence: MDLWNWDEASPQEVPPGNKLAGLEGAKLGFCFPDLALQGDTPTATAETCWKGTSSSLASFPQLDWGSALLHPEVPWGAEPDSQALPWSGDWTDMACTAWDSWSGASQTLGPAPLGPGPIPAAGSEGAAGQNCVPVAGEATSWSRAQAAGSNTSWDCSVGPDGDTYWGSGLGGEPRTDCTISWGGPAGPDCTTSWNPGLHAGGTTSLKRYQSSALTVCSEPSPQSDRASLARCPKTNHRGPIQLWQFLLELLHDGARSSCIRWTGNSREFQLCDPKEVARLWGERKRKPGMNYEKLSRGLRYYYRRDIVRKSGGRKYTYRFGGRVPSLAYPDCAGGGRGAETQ
Outline: as §1

ETV1 = ETV1 (Homo sapiens, UniProt P50549 1-477); details: protein: recombinant; tags: N-terminal GST; dsDNA, one strand shown
Sequence of ETV1 (P50549 whole entry): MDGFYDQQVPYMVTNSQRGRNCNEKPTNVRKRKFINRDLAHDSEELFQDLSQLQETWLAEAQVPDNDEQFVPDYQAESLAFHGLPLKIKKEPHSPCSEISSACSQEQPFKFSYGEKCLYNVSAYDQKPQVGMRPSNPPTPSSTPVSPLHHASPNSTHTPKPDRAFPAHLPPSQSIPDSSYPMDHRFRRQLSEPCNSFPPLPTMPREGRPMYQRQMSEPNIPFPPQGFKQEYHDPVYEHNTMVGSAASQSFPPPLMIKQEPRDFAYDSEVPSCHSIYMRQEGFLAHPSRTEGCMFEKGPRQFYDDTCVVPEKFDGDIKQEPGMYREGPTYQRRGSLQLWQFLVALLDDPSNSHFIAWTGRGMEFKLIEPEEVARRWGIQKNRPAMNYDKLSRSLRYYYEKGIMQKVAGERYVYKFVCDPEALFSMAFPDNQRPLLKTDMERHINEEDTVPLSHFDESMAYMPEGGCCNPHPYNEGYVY
Outline: as §1

In the case of CTGGAC, the binding signal (FLI1) was 1.16 fold enrichment (6-mer frequency, TF over GST control), the binding signal (ELK1) was 1.07 fold enrichment (6-mer frequency, TF over GST control) and the binding signal (GABPA) was 1.17 fold enrichment (6-mer frequency, TF over GST control). The binding signal (ERG) was 1.13 fold enrichment (6-mer frequency, TF over GST control), the binding signal (ELF1) was 1.12 fold enrichment (6-mer frequency, TF over GST control) and the binding signal (EHF) was 1.13 fold enrichment (6-mer frequency, TF over GST control). For the same sequence, the binding signal (SPI1) was 1.08 fold enrichment (6-mer frequency, TF over GST control), the binding signal (SPIB) was 1.05 fold enrichment (6-mer frequency, TF over GST control) and the binding signal (FEV) was 1.1 fold enrichment (6-mer frequency, TF over GST control). For the same sequence, the binding signal (ETV5) was 1.18 fold enrichment (6-mer frequency, TF over GST control), the binding signal (HSF1) was 1.23 fold enrichment (6-mer frequency, TF over GST control) and the binding signal (SPIC) was 1.1 fold enrichment (6-mer frequency, TF over GST control). For the same sequence, the binding signal (ELF4) was 1.19 fold enrichment (6-mer frequency, TF over GST control), the binding signal (ELK4) was 1.11 fold enrichment (6-mer frequency, TF over GST control) and the binding signal (ETV2) was 1.2 fold enrichment (6-mer frequency, TF over GST control). The binding signal (ETV1) was 1.09 fold enrichment (6-mer frequency, TF over GST control).
